In PubChem BioAssay AID485358 (National Center for Advancing Translational Sciences (NCATS), 2010):
Screen size: about 340,000 compounds; about 1,800 (0.53%) were called active. Many of the other results were omitted from the sample, so actives are more common in it than they were. Values without a mark were called inactive.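 How the source made its calls: active means activation over 3 SD above normal in the single-dose calcium agonist read (cut at about 30% in these data); inactive means the rest.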

target: D(2) dopamine receptor (Homo sapiens) (UniProt P14416); test: HTS Assay for Allosteric Agonists of the Human D2 Dopamine Receptor: Primary Screen for Agonists; settings: HEK293 T-REx D2 cells, calcium flux agonist mode; at 2 µM; hits give high values; further: 0% is about no effect
Sequence (P14416 whole entry, looked up): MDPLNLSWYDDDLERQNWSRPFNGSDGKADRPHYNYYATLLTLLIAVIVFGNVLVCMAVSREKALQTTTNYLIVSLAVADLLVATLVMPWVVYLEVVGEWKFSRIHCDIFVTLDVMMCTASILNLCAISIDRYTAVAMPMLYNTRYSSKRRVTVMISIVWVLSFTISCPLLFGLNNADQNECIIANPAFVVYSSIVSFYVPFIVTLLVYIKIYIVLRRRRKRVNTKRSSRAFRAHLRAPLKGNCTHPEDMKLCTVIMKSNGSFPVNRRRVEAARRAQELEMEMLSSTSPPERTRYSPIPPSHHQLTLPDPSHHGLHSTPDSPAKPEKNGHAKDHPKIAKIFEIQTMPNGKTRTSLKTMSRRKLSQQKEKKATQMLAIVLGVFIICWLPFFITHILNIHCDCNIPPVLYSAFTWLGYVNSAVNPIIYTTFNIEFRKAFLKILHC
Excerpt: NIH Chemical Genomics Center [NCGC] NIH Molecular Libraries Probe Centers Network [MLPCN] MLPCN Grant: NS064831-01 Assay Submitter (PI): David Sibley Dopamine receptors (DARs) are involved in the etiology and/or therapy of a number of neuropsychiatric and endocrine disorders. For instance, all receptor-based antiparkinsonian drugs work via stimulating the D2 DAR subtype whereas all FDA-approved antipsychotic agents are antagonists of this receptor. […] There are three different types of allosteric modulators that we are seeking, two of which will stimulate or augment receptor signaling, allosteric agonists and potentiators, while the third, allosteric antagonists, will attenuate receptor signaling. The present primary screening assay measures compound agonism by tracking calcium flux in a […], inducible Hek293 Trex D2 cell line.
Freshly passaged cells are plated in 1536 well black, clear bottom plates at a density of 4000 cells/well in 3 ul of complete media containing 1x tetracycline inducer. After an overnight incubation at […] in 5% CO2, cells are loaded with 2 ul of the no wash Calcium Assay Kit (ABD Bioquest) and incubated at room temperature for 30 to 90 minutes. Agonist read: A 10 cycle (1 second/cycle) baseline measurement is taken and then the FDSS online 1536 pintool delivers 23 nl of compound library (as well as dopamine controls) to the plate. The plate is measured for kinetically at 1 cycle/sec for 180 seconds and is considered to be the agonist portion of the assay (eg, compounds which activate a positive calcium response during this portion are flagged as potential agonists). Following the 180 second read, 1 ul of either an EC20 (positive modulation assay) or EC80 (negative modulation assay) is delivered by an onboard pipette head. Measurements are taken kinetically for an additional 180 seconds.

| Structure (SMILES) | activation |
| --- | --- |
| Oc1cc2c(cc1CN1CCN(c3ccccc3)CC1)OCO2 | 83.3% (active) |
| CC(C)c1ccc(O)c(CN2CCN(c3ccccc3)CC2)c1 | -1.71% |
| Cc1nnc(NC(=O)c2cccn(Cc3cccc(F)c3)c2=O)s1 | 0.455% |
| COC(=O)C1=C(c2cccc(OCc3ccccc3)c2)C[C@@H]2CC[C@H]1N2C(=O)NNCc1ccccc1 | -0.13% |
| COc1ccc(CN2CCN(c3ccccc3F)CC2)c(OC)c1 | 71.7% (active) |
| Cc1cccc(Cn2cccc(C(=O)Nc3ccc4c(c3)OCCO4)c2=O)c1 | 0.0946% |
| CCOC(=O)C1(CCc2ccccc2)CCN(Cc2ccco2)CC1 | 0.433% |
| Fc1cccc(F)c1CN1CCN(Cc2c(F)cccc2F)CC1 | 1.26% |
| COc1ccccc1CN1CCN(C(=O)Cc2ccccc2)CC1 | 0.485% |
| CCc1ccc(OCC(=O)N2CCN(CC(=O)Nc3ccccc3Cl)CC2)cc1 | 1.2% |
| COC(=O)C1=C(c2ccc3ccccc3c2)C[C@@H]2CC[C@H]1N2C(=O)NCCO | -0.422% |
| O=C(CCC(=O)N1C[C@H]2C[C@@H](C1)c1cccc(=O)n1C2)NCc1ccccc1C(F)(F)F | 0.976% |
| CCOC(=O)C1(Cc2ccc(Cl)cc2)CCN(C(C)CCn2cccn2)CC1 (stereo not given) | 72.7% (active) |
| COC(=O)C1=C(c2ccc(F)cc2OCc2ccccc2)C[C@@H]2CC[C@H]1N2C(=O)NCc1ccc(OC)c(OC)c1 | -0.652% |
| Fc1ccc(N2CCN(Cc3ccc4c(c3)OCO4)CC2)cc1 | 6.76% |
